Measurements reported in PubChem BioAssay (Tox21).
Values joined by “and” are separate entries in the source; they are usually repeats but may differ in a detail not shown here. Equal values may be shown once. Inconclusive results are not listed. Some structures have more than one record in an assay (separate samples or runs), and their calls can disagree. Active and inactive are the calls of the source. Unless noted, calls follow the shape of the dose curve; as a rule, active = well fitted curve in the direction sought with a large enough effect in the repeat runs; inconclusive = weak or mixed curves; inactive = no such curve, though single readings can be large; an effect the other way counts as inactive or inconclusive.

What was measured:
[1] = qHTS assay to identify small molecule agonists of the RXR signaling pathway - cell viability counter screen (AID 1159529); also: nearly all actives have a fitted effect of over 50% in size; also: potency is read from the fitted curve at half-maximal effect
Summary of the method: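 Compounds dissolved in DMSO were pinned onto HEK 293T cells carrying a beta-lactamase reporter under RXR-alpha control and incubated 16 hr. Cytotoxicity was then quantified by CellTiter-Glo luminescence.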

[2] = qHTS assay to identify small molecule antagonists of the retinoid acid receptor (RAR) signaling pathway - cell viability counter screen (AID 1159551); also: nearly all actives have a fitted effect of over 35% in size
Summary of the method: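 Viability of C3RL4 cells is quantified from ATP by luminescence after 6 h treatment at 37 C with compounds and 1 uM retinol.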

[3] = qHTS assay to identify small molecule antagonists of the retinoic acid receptor (RAR) signaling pathway (AID 1159552; also: nearly all actives have a fitted effect of over 50% in size)
Summary of the method: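 Test chemicals and DMSO controls were pin-transferred onto C3RL4 cells a day after seeding; retinol (1 uM final) followed at once. Luminescent reporter output was quantified after 6 hr of co-incubation and 30 min with detection reagent.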

[4] = qHTS assay to identify small molecule agonists of the retinoic acid receptor (RAR) signaling pathway (AID 1159553); settings: C3RL4 RARE luciferase reporter, agonist, 6 h
Summary of the method: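 Compounds dissolved in DMSO were pinned onto C3RL4 cells seeded the previous day, and plates were held 6 hr at 37 C. RARE-driven luciferase output was then read by luminescence.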

[5] = qHTS assay to identify small molecule antagonists of the estrogen related receptor (ERR) signaling pathway from Tox21 library - cell viability counter screen (AID 1224834); also: nearly all actives have a fitted effect of over 30% in size; also: potency is read from the fitted curve at half-maximal effect
Summary of the method: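 In this quantitative HTS format, ERR cells receive compounds in DMSO and are incubated for 17.5 h at 37 C. Live-cell protease activity is then detected with CellTiter-Fluor.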

[6] = molecular target: Luciferin 4-monooxygenase (Photinus pyralis) (UniProt P08659); assay: qHTS assay to identify small molecule inhibitors of firefly luciferase (AID 1224835); also: nearly all actives have a fitted effect of over 25% in size; also: potency is read from the fitted curve at half-maximal effect
Sequence of Luciferin 4-monooxygenase (Photinus pyralis) (P08659 whole entry, looked up): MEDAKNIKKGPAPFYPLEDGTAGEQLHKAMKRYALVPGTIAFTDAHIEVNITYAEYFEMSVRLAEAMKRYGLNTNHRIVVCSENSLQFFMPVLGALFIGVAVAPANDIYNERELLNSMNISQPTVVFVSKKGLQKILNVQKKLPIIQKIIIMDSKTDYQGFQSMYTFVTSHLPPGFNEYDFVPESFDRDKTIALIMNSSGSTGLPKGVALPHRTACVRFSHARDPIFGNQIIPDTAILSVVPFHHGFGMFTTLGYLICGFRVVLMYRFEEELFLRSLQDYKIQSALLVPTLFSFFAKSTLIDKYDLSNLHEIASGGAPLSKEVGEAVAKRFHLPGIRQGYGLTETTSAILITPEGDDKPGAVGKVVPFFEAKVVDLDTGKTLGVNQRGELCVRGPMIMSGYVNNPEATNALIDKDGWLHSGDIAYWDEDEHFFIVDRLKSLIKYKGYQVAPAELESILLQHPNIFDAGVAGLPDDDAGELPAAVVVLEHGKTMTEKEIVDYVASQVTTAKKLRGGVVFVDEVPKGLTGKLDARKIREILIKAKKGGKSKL
Summary of the method: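 Biochemical qHTS: compounds run as interplate titrations against purified firefly enzyme, with D-luciferin and ATP each at its KM concentration. Light output recorded by CCD imaging.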

[7] = qHTS assay to identify small molecule agonists of the constitutive androstane receptor (CAR) signaling pathway - cell viability counter screen (AID 1224836); also: nearly all actives have a fitted effect of over 45% in size
Summary of the method: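 23 h treatment, 37 C, 5% CO2. Cell line: HepG2 stably expressing hCAR with a CYP2B6-2.2kb construct. Co-treatment: PK11195, 0.75 uM final. Read-out: CellTiter-Fluor fluorescence intensity.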

[8] = qHTS assay to identify small molecule antagonists of the constitutive androstane receptor (CAR) signaling pathway - cell viability counter screen (AID 1224837); also: nearly all actives have a fitted effect of over 45% in size
Summary of the method: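 In quantitative HTS format, compounds at 15 concentrations were applied to HepG2 cells double-transfected with hCAR and CYP2B6-2.2kb under 50 nM CITCO stimulation; live-cell protease activity was read after 23 hr via CellTiter-Fluor.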

[9] = molecular target: Nuclear receptor subfamily 1 group I member 3 (Homo sapiens) (UniProt Q14994); assay: qHTS assay to identify small molecule antagonists of the constitutive androstane receptor (CAR) signaling pathway (AID 1224838); also: nearly all actives have a fitted effect of over 40% in size
Sequence of Nuclear receptor subfamily 1 group I member 3 (Homo sapiens) (Q14994 whole entry, looked up): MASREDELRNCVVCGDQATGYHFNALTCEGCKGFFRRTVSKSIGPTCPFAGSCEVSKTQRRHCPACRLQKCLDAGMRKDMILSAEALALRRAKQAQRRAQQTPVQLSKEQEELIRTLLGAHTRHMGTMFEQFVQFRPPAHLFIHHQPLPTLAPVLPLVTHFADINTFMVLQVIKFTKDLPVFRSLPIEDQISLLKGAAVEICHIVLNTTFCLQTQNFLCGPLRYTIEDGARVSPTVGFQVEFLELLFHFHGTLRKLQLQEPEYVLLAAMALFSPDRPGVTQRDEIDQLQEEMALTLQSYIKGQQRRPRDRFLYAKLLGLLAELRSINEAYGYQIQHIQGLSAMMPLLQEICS
Summary of the method: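 CITCO-stimulated (50 nM final) HepG2 cells stably transfected with hCAR and CYP2B6-2.2kb luciferase were exposed to compounds at 15 concentrations for 24 h at 37 C/5% CO2. A luciferase reagent was added and luminescence recorded after 30 min.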

[10] = molecular target: Nuclear receptor subfamily 1 group I member 3 (Homo sapiens) (UniProt Q14994); assay: qHTS assay to identify small molecule agonists of the constitutive androstane receptor (CAR) signaling pathway (AID 1224839);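 also: HepG2 cells stably carrying human CAR and a CYP2B6 luciferase reporter; nearly all actives have a fitted effect of over 15% in size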
Summary of the method: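 Compounds tested at 15 concentrations on HepG2 cells stably harbouring hCAR and CYP2B6-2.2kb reporter constructs, co-treated with PK11195 (0.75 uM final), 24 h at 37 C; luminescent reporter signal quantified.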

[11] = qHTS assay to identify small molecule antagonists of the estrogen related receptor signaling pathway with the pleiotropic PPARgamma coactivator (PGC) from Tox21 10K library - cell viability counter screen (AID 1224840; active = well fitted cell-killing curve with a large enough effect in the repeat runs, not every such curve was filed as active; also: nearly all actives have a fitted effect of over 40% in size)
Summary of the method: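 Viability counter screen, PGC/ERR cells: 17.5 h compound exposure at 37 C, CellTiter-Fluor fluorescence endpoint.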

[12] = molecular target: Thyrotropin receptor (Homo sapiens) (UniProt P16473); assay: qHTS assay to identify small molecule agonists of the thyroid stimulating hormone receptor (TSHR) signaling pathway (AID 1224843; calls by dose curve; also: nearly all actives have a fitted effect of over 45% in size)
Sequence of Thyrotropin receptor (Homo sapiens) (P16473 whole entry, looked up): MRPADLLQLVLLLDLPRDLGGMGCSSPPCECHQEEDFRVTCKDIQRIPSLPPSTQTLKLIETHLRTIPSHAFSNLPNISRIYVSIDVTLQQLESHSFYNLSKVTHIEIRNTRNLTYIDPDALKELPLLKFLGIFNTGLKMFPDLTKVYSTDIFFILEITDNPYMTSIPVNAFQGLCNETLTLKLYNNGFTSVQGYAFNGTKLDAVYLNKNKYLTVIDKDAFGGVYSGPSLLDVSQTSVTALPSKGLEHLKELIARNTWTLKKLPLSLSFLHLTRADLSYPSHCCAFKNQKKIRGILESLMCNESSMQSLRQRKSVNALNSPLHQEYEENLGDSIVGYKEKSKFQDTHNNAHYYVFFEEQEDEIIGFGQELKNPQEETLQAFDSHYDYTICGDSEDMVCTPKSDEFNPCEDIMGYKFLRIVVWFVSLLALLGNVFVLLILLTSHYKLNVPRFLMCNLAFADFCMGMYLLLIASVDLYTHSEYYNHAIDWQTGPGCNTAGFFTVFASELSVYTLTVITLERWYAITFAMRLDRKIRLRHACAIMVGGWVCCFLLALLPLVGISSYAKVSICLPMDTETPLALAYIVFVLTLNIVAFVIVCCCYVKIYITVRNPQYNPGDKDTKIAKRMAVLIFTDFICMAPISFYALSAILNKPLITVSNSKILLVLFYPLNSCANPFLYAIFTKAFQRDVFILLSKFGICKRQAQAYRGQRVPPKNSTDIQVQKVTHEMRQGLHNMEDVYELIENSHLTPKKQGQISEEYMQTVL
Summary of the method: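 HEK293/TSHR, 800 cells/well; cpd 30 min RT; add cAMP-d2 + anti-cAMP-cryptate, 1 h RT; fluorescence read on plate reader. 15-pt titration, n=3.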

[13] = qHTS assay to identify small molecule antagonists of the estrogen related receptor signaling pathway with the pleiotropic PPARgamma coactivator (PGC) from Tox21 10K library (AID 1224841; call rule not given here; also: actives are mostly falling curves and most rising ones were filed inactive; nearly all actives have a fitted effect of over 50% in size)
Summary of the method: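 In the PGC/ERR line, DMSO solutions of test chemicals are pin-delivered to 2,000 cells/well six hours after dispensing. Following eighteen hours' incubation, One-Glo reagent is added and luminescence recorded.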

[14] = qHTS assay to identify small molecule agonists of the estrogen related receptor signaling pathway with the pleiotropic PPARgamma coactivator (PGC) from Tox21 10K library (AID 1224842); also: nearly all actives have a fitted effect of over 15% in size
Summary of the method: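 PGC/ERR reporter cell line, 2,000 cells per well, incubated 6 h at 37 C before 23 nL compound in DMSO was added. After 18 h at 37 C, One-Glo luminescence read following 30 min at room temperature.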

[15] = activation: at 73.3 µM (top of the series) unless noted
% is scaled to controls: 0 for no effect and ±100 for the full control effect.

Cc1cccc(Nc2ccccc2C(=O)O)c1C
active: Potency [6] 79.6 µM
inactive: Potency [1] | Potency [2] | Potency [3] | Potency [4, 15] | Potency [5] | Potency [7] | Potency [8] | Potency [9] | Potency [10] | Potency [11]

CCCOCCO
inactive: Potency [1] | Potency [2] | Potency [3] | Potency [4, 15] | Potency [5] | Potency [6] | Potency [7] | Potency [8] | Potency [9] | Potency [10] | Potency [11] | Potency [12]

Cc1ccc(C(C)(C)C)cc1
inactive: Potency [1] | Potency [2] | Potency [3] | activation ([4]; at 73.3 µM (top of the series)) -0.68% | Potency [5] | Potency [6] | Potency [7] | Potency [8] | Potency [9] | Potency [10] | Potency [11] | Potency [12]
active: activation [4, 15] 0.0823% [at 94.8 µM]

CC(=O)[C@@]1(O)CC[C@H]2[C@@H]3C[C@H](C)C4=CC(=O)C=C[C@]4(C)[C@@]3(F)[C@@H](O)C[C@@]21C
inactive: Potency [1] | Potency [2] | Potency [3] | Potency [4, 15] | Potency [5] | Potency [6] | Potency [7] | Potency [8] | Potency [9] | Potency [10] | Potency [11] | Potency [13] | Potency [14]

Nc1ccc(N)c(Cl)c1
active: Potency [1] 24.5 µM and 49 µM | Potency [5] 61 µM and 54.5 µM
inactive: Potency [2] | Potency [3] | Potency [4, 15] | Potency [6] | Potency [7] | Potency [8] | Potency [9]

CCO[Si](CCCNC(N)=O)(OCC)OCC
inactive: Potency [1] | Potency [2] | Potency [3] | Potency [4, 15] | Potency [5] | Potency [6] | Potency [7] | Potency [8] | Potency [9] | Potency [10] | Potency [11] | Potency [13] | Potency [14] | Potency [12]

Clc1ccc(Sc2cc(Cl)c(Cl)cc2Cl)cc1
inactive: Potency [1] | Potency [2] | Potency [3] | Potency [4, 15] | Potency [5] | Potency [6] | Potency [7] | Potency [8] | Potency [9] | Potency [10] | Potency [11] | Potency [12]

ClC/C=C/CCl
inactive: Potency [1] | Potency [2] | Potency [3] | Potency [4, 15] | Potency [5] | Potency [6] | Potency [7] | Potency [8] | Potency [9] | Potency [10] | Potency [11] | Potency [13] | Potency [14] | Potency [12]

CCCCCCCCCCCCCO
inactive: Potency [1] | Potency [2] | Potency [3] | Potency [4, 15] | Potency [5] | Potency [7] | Potency [8] | Potency [9] | Potency [10] | Potency [11] | Potency [13] | Potency [14]
active: Potency [6] 82.5 µM

CC(=O)Oc1c(C)c(C)c2c(c1C)CC[C@@](C)(CCC[C@H](C)CCC[C@H](C)CCCC(C)C)O2
inactive: Potency [1] | Potency [2] | Potency [3] | Potency [4, 15] | Potency [5] | Potency [6] | Potency [7] | Potency [8] | Potency [9] | Potency [10] | Potency [11] | Potency [13] | Potency [14] | Potency [12]

C=CC(=O)OCCCC
inactive: Potency [1] | Potency [2] | Potency [3] | Potency [4, 15] | Potency [5] | Potency [6] | Potency [7] | Potency [8] | Potency [9] | Potency [10] | Potency [11] | Potency [13] | Potency [14] | Potency [12]

Cc1ccc(S(=O)(=O)O)cc1C
inactive: Potency [1] | Potency [2] | Potency [3] | Potency [4, 15] | Potency [5] | Potency [6] | Potency [7] | Potency [8] | Potency [9] | Potency [10] | Potency [11] | Potency [12]

CC1=CC(C)(C)Nc2ccccc21
inactive: Potency [1] | Potency [2] | Potency [3] | Potency [4, 15] | Potency [5] | Potency [6] | Potency [7] | Potency [8] | Potency [9] | Potency [10] | Potency [11] | Potency [13] | Potency [14]

COCCOCCOCCO
inactive: Potency [1] | Potency [2] | Potency [3] | Potency [4, 15] | Potency [5] | Potency [6] | Potency [7] | Potency [8] | Potency [9] | Potency [10] | Potency [11] | Potency [13] | Potency [14] | Potency [12]

C=CCCCCCCCCCC
inactive: Potency [1] | Potency [2] | Potency [3] | Potency [4, 15] | Potency [5] | Potency [6] | Potency [7] | Potency [8] | Potency [9] | Potency [10] | Potency [11]

Brc1nc2ccccc2s1
inactive: Potency [1] | Potency [2] | Potency [3] | Potency [4, 15] | Potency [5] | Potency [7] | Potency [8] | Potency [9] | Potency [10] | Potency [11] | Potency [12]
active: Potency [6] 39.8 µM

C=CCOC(=O)C(=C)C
inactive: Potency [1] | Potency [2] | Potency [3] | Potency [4, 15] | Potency [5] | Potency [6] | Potency [7] | Potency [8] | Potency [9] | Potency [10] | Potency [11] | Potency [13] | Potency [14] | Potency [12]

C=C[Si](OCCOC)(OCCOC)OCCOC
inactive: Potency [1] | Potency [2] | Potency [3] | Potency [4, 15] | Potency [5] | Potency [6] | Potency [7] | Potency [8] | Potency [9] | Potency [10] | Potency [11] | Potency [12]
